Data from the supplement of paper PMC10849652.
The full data set covers some 8,800 targets. This sample favours those with a hit. About 0.5% of all pairs of compound and target were hits.

Compound: COc1cc(Nc2ncc3c(n2)-c2ccc(Cl)cc2C(c2c(F)cccc2OC)=NC3)ccc1C(=O)O [alisertib]
Assay: log2 fold change, soluble protein after heating vs DMSO (PISA); higher = thermal stabilisation; K562 lysate, 10 uM; active = over 0.2 and 3.5 SD of the protein, either way, in both replicates (recomputed)
In short: (§1)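 K562 pellets were dounce-homogenised in PBS pH 7.4 containing 1 mM MgCl2, and the crude extract, at 1 mg/mL protein, was exposed to 10 μM compound for 30 min. Aliquots were heated for 3 min across 48°C-58°C, pooled, brought to 0.5% NP-40 at 4°C and spun at 21,000xg for 90 min, with the supernatant taken as soluble protein. TMTpro 16plex LC-MS/MS with equalised channel sums quantified that protein. Values are log-two fold changes in thermal stability relative to solvent controls, taken from duplicates.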

Chain of UniProt P51116 (P51116 whole entry, looked up): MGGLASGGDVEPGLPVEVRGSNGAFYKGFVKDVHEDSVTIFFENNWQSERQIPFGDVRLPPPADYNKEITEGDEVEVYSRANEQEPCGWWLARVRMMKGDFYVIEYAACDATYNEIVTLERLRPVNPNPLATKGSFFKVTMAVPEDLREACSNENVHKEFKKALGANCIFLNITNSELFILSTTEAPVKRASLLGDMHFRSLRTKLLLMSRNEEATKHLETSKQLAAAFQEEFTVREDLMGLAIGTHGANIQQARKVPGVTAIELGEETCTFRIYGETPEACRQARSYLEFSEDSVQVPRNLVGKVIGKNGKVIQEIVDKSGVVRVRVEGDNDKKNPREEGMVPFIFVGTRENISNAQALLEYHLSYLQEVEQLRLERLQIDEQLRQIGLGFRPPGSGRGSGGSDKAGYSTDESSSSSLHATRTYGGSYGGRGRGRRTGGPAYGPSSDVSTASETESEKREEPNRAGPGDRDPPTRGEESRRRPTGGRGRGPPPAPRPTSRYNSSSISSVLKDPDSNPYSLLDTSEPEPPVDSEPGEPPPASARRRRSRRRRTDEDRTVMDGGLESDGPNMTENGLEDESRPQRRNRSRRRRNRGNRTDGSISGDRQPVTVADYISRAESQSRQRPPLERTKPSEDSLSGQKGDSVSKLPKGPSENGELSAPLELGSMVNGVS
Chain of UniProt P51570 (P51570 whole entry, looked up): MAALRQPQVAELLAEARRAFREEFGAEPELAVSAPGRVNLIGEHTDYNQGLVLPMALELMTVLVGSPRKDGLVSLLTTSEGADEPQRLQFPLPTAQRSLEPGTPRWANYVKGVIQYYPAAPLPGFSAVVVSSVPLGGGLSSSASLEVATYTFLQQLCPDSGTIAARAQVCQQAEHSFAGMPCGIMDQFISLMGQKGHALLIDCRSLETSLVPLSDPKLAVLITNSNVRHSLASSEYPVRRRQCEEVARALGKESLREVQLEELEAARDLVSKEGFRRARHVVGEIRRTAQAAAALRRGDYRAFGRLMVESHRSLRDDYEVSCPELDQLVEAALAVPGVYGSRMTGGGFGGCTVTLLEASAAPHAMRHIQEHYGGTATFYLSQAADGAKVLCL
Chain of UniProt O15117 (O15117 whole entry, looked up): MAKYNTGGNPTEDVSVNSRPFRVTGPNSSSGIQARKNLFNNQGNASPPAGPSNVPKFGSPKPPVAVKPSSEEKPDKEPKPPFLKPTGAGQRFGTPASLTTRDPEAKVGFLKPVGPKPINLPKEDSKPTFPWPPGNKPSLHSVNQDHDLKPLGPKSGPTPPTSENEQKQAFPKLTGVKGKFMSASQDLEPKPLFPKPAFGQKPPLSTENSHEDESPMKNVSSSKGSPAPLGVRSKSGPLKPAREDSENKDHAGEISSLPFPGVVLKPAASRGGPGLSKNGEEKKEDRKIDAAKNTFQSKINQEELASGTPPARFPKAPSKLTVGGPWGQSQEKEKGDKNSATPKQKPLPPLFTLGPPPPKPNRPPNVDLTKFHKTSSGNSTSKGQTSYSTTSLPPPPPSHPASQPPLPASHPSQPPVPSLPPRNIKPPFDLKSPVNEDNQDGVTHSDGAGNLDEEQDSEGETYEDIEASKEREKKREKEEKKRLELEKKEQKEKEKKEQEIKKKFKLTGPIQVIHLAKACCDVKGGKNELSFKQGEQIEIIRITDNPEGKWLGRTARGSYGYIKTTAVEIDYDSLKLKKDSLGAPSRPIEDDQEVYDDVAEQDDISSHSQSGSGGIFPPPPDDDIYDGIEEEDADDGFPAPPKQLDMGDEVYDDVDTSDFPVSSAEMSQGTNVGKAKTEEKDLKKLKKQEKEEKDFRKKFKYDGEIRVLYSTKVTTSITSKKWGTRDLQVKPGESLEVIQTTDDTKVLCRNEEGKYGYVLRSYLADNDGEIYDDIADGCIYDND
Chain of UniProt O75071 (O75071 whole entry, looked up): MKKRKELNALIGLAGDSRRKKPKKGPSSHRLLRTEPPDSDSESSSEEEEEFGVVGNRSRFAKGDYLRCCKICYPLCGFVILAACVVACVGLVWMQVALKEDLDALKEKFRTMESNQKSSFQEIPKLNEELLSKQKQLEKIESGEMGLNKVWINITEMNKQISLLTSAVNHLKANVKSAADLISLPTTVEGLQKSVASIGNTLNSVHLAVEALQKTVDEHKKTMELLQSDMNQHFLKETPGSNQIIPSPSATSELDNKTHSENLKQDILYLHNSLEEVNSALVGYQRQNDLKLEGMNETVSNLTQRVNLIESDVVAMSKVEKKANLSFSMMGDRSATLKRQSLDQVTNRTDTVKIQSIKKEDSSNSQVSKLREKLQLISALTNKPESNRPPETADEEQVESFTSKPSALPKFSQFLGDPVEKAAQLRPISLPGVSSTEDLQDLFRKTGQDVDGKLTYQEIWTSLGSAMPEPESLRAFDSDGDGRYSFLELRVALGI
Chain of UniProt P34913 (P34913 whole entry, looked up): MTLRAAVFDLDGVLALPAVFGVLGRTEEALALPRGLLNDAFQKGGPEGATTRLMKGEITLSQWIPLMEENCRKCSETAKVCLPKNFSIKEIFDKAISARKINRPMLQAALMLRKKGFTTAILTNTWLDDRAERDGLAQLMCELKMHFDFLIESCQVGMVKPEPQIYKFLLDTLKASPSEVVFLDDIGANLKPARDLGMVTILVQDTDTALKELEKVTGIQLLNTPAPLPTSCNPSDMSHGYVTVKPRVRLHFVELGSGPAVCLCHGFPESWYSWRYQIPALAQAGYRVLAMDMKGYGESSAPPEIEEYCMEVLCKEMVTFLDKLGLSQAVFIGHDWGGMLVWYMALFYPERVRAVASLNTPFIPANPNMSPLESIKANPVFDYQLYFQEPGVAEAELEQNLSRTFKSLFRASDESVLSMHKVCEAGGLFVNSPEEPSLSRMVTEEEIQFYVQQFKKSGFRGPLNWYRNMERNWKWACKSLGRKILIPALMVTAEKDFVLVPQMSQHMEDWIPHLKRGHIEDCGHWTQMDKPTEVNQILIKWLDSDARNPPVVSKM
Chain of UniProt Q96A65 (Q96A65 whole entry, looked up): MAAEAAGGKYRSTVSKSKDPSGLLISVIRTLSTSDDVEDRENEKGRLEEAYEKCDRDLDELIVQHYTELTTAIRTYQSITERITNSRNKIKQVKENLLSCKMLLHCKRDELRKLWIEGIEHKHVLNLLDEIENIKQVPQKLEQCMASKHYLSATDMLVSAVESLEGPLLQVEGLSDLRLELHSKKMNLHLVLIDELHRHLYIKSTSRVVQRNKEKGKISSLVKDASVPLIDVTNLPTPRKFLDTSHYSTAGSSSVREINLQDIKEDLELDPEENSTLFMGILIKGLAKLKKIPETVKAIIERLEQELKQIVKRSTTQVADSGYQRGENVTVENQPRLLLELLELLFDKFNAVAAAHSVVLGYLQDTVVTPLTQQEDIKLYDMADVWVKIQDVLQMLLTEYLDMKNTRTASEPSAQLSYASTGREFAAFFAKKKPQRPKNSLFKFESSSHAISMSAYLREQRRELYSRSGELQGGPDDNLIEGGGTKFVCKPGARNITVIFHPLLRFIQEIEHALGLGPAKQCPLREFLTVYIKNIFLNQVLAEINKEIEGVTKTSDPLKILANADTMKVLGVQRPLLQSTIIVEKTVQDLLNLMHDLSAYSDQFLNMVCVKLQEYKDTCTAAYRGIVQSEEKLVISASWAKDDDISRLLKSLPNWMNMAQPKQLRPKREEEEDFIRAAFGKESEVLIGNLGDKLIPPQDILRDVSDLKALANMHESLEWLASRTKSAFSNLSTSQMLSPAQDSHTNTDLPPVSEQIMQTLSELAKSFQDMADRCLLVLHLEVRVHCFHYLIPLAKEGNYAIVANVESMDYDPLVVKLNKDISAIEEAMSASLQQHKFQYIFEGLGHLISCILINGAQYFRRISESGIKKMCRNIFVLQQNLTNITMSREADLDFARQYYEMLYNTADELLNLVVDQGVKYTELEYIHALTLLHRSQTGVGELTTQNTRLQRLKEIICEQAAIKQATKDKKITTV
Chain of UniProt Q13347 (Q13347 whole entry, looked up): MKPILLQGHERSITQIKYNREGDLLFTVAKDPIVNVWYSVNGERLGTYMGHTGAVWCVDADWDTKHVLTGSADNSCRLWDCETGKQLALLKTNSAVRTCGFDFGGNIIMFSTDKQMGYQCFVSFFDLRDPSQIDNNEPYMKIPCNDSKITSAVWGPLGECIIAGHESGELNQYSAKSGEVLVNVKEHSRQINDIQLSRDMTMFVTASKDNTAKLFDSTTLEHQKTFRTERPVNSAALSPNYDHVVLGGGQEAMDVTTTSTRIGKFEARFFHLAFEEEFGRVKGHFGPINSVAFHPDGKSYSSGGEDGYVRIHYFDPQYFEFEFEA
Chain of UniProt Q9NR50 (Q9NR50 whole entry, looked up): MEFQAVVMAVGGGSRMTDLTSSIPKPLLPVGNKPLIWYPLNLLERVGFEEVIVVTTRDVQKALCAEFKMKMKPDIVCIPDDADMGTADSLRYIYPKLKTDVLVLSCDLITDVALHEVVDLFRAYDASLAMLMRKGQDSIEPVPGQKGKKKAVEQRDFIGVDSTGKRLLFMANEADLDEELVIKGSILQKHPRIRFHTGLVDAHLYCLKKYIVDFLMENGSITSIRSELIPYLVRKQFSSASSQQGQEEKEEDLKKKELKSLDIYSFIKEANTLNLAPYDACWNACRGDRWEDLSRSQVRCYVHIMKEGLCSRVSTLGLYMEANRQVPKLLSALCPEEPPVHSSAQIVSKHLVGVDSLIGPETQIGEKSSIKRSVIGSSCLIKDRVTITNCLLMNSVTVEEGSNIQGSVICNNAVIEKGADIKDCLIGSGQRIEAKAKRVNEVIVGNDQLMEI
Chain of UniProt Q9UBQ6 (Q9UBQ6 whole entry, looked up): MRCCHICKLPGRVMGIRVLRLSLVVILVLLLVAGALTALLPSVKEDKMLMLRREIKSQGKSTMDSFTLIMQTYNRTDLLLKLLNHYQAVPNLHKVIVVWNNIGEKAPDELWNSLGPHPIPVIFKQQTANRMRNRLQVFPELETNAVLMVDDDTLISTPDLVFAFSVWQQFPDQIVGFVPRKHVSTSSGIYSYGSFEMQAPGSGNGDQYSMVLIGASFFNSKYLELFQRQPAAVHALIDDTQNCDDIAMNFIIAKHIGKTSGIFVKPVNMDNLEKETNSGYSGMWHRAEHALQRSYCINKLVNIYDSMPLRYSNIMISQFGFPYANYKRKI

log2 fold change, inactive:
FTL (UniProt P02792) 0.067
EPHX2 (UniProt P34913) -0.045
FLAD1 (UniProt Q8NFF5) -0.025
ELF2 (UniProt Q15723) -0.101
EPB41, A0A2R8Y6D0 0.165
EIF3I (UniProt Q13347) 0.003
ERCC4 (UniProt Q92889) 0.047
EIF2B4 isoform 2 (UniProt Q9UI10) -0.014
EP400 isoform 5 (UniProt Q96L91) 0.004
GCN1 (UniProt Q92616) 0.023
FBXO22 (UniProt Q8NEZ5) 0.034
GIGYF2 (UniProt Q6Y7W6) 0.028
GAMT (UniProt Q14353) 0.018
ERLIN2 (UniProt O94905) 0
EIF2B3 (UniProt Q9NR50) -0.016
GALK1 isoform 2 (UniProt P51570) 0.054
ERAL1 (UniProt O75616) -0.008
EFCAB14 (UniProt O75071) 0.063
FPGT (UniProt O14772) 0.002
FXR2 (UniProt P51116) 0.017
FAU (UniProt E9PR30) 0.035
FIBP (UniProt O43427) 0.012
EIF2B5 (UniProt Q13144) -0.004
ECI2 (UniProt O75521) 0.004
EED, A0A5F9ZI63 -0.01
DST (UniProt Q03001) 0.003
FYB1 isoform 3 (UniProt O15117) -0.012
EXTL2 (UniProt Q9UBQ6) -0.021
EXOC4 (UniProt Q96A65) 0.009
GGT7 (UniProt Q9UJ14) -0.015
DYNC1I2 isoform 5 (UniProt Q13409) -0.011
FIG4 (UniProt Q92562) -0.145
EXOC2 (UniProt Q96KP1) 0
FOXJ3 (UniProt Q9UPW0) -0.028
EPRS (UniProt P07814) 0.015
GALNT2 (UniProt Q10471) 0.028
GGA2 (UniProt Q9UJY4) 0.038

Compound: COc1cc2nc(-c3cc(F)ccc3O)nc(N[C@@H]3CNC[C@H]3C(C)(C)O)c2cc1OC
Assay: as above
In short: as §1

log2 fold change, inactive:
FTL (UniProt P02792) 0.007
EPHX2 (UniProt P34913) -0.007
FLAD1 (UniProt Q8NFF5) -0.013
ELF2 (UniProt Q15723) -0.06
EPB41, A0A2R8Y6D0 -0.014
EIF3I (UniProt Q13347) 0.009
ERCC4 (UniProt Q92889) 0.024
EIF2B4 isoform 2 (UniProt Q9UI10) 0.016
EP400 isoform 5 (UniProt Q96L91) 0.023
GCN1 (UniProt Q92616) 0.006
FBXO22 (UniProt Q8NEZ5) 0.013
GIGYF2 (UniProt Q6Y7W6) 0.013
GAMT (UniProt Q14353) -0.021
ERLIN2 (UniProt O94905) -0.06
EIF2B3 (UniProt Q9NR50) -0.007
GALK1 isoform 2 (UniProt P51570) -0.016
ERAL1 (UniProt O75616) 0.016
EFCAB14 (UniProt O75071) 0.012
FPGT (UniProt O14772) 0.002
FXR2 (UniProt P51116) 0.013
FAU (UniProt E9PR30) -0.016
FIBP (UniProt O43427) 0.002
EIF2B5 (UniProt Q13144) 0.005
ECI2 (UniProt O75521) -0.008
EED, A0A5F9ZI63 0.013
DST (UniProt Q03001) 0.033
FYB1 isoform 3 (UniProt O15117) -0.014
EXTL2 (UniProt Q9UBQ6) -0.005
EXOC4 (UniProt Q96A65) 0.008
GGT7 (UniProt Q9UJ14) 0.044
DYNC1I2 isoform 5 (UniProt Q13409) 0.004
FIG4 (UniProt Q92562) 0.079
EXOC2 (UniProt Q96KP1) 0.007
FOXJ3 (UniProt Q9UPW0) 0
EPRS (UniProt P07814) -0.01
GALNT2 (UniProt Q10471) -0.021
GGA2 (UniProt Q9UJY4) 0.023
